Rows were chosen to be rich in hits. Some 2.4% of all compounds tested hit in one or more screens of this group.
D2 antag – antagonists of human D2 dopamine receptor. P14416. HEK293 TREx D2 cells, calcium flux, dopamine EC80. inhibition, % at 10 µM. 340,000 compounds, 2% hits; in the data active = inhibition above about 30%; inactive = below that, where a call was filed; note: 0% is about no effect
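Antagonism is scored as inhibition of an EC80 dopamine-evoked calcium signal in a force-coupled, tetracycline-inducible HEK293 T-REx D2 line, with compound present 180 s before agonist.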
D2 ag-1 – agonists of human D2 dopamine receptor; activation, % at 2 µM; HEK293 T-REx D2 cells, calcium flux agonist mode; 340,000 compounds, 0.53% hits; P14416;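 active = activation over 3 SD above normal in the single-dose calcium agonist read, cut at about 30% in these data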; note: 0% is about no effect
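Calcium-flux readout, 1 cycle/sec over 180 s following compound pin transfer, in inducible HEK293 Trex D2 cells (force-coupled); dopamine controls included. Positive calcium responses during this window marked compounds as potential agonists.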
D2 PAM-1 – positively modulates the human D2 dopamine receptor allosterically; P14416; HEK293 T-REx D2, calcium flux, EC20 dopamine potentiation; potentiation, % at 10 µM; 340,000 compounds, 0.34% hits;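 active = potentiation over 3 SD above the plate norm, cut at about 30% in these data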; note: 0% is about no effect
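Tetracycline-induced HEK293 T-REx cells force-coupled to calcium signalling expressed D2; compounds were pin-added after a 10 s baseline, read kinetically 180 s, then an EC20 dopamine challenge followed with a further 180 s calcium read.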
D2 ag-2 – human D2 receptor agonism in beta-arrestin assay; P14416; DiscoveRx PathHunter D2 beta-arrestin, luminescence, 90 min; 100% = 57 uM dopamine signal; activation, % (test concentration not listed); 360,000 compounds, 0.084% hits; in the data active = activation above about 40%; inconclusive = between about 15% and that limit
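DiscoveRx PathHunter D2 beta-arrestin cells (2,100/well) attached overnight, then compound-stimulated 90 min at 37 C in HBSS/10 mM HEPES/0.1% Tween-20 buffer; beta-galactosidase complementation read by luminescence after 1 h at ambient temperature. Dopamine 57 uM final (EC100) as control.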
D2 PAM-2 – positive allosteric modulators of human D2 dopamine receptor. DiscoveRx D2 beta-arrestin cells, luminescence, 90 min; 100% = 57 uM dopamine signal. potentiation, % (concentration not given with the values). 360,000 compounds, 0.23% hits. AID 624464; in the data active = potentiation above about 50%; inconclusive = mostly about 30% to 49%
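PathHunter D2 cells, attached overnight at 37 deg C, received compound in DMSO plus dopamine at EC20 (50 nM final) for 90 min at 37 deg C. Beta-arrestin recruitment was read as luminescence after 1 h with detection reagent at ambient temperature.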
D3 arrestin ag – activates human D3 dopamine receptor beta-arrestin recruitment; Potency, µM (series often up to 76.9 µM), for inactives: at the top dose activation, usual class: activators; 2,300 compounds, 4% hits; DiscoveRx D3 beta-arrestin cells, luminescence, 90 min; AID 720506; shares compounds with D2 ag-1;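 note: potency is the fitted concentration of half-maximal effect; 100% = dopamine control response; nearly all actives have a fitted effect of over 70% in size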
Target sequence (P35462 whole entry, looked up): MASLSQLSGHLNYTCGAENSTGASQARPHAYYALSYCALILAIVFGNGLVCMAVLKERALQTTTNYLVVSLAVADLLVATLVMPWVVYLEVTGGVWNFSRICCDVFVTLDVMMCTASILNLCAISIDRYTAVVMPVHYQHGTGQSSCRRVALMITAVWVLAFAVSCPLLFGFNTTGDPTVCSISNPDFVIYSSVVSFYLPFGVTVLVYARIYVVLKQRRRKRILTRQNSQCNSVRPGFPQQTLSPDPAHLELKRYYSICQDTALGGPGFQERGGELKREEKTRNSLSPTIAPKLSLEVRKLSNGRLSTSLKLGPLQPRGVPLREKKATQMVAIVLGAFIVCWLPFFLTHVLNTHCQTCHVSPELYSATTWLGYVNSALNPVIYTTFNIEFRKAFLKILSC
D2 ag-3 – activates human D2 dopamine receptor in D3 counterscreen; Potency, µM (doses to about 76.9 µM), inactives show at the highest dose activation, most hits filed as activators; DiscoveRx PathHunter D2 beta-arrestin, luminescence, 90 min; response scale: percent relative to full dopamine signal; shares compounds with D2 ag-1; 2,300 compounds, 5.9% hits; AID 720507; note: potency is the fitted concentration of half-maximal effect; % of control where 0% means no effect; nearly all actives have a fitted effect of over 70% in size
The depositor's hits bear a star; ? = inconclusive; nt = not tested or not shown. Unless noted, calls come from the whole dose curve; as a rule, active = well fitted activation curve with a large enough effect; inconclusive = small, poorly fitted or top-dose-only effect; inactive = flat fitted curve, though single readings scatter.

SMILES	D2 antag	D2 ag-1	D2 PAM-1	D2 ag-2	D2 PAM-2	D3 arrestin ag	D2 ag-3
CN(c1ccccc1)S(=O)(=O)c1ccc(NC(=O)c2nc(S(C)(=O)=O)ncc2Cl)cc1	3	6	8	-11	-63	-21%	-11%
O=C(COc1coc(CN2CCN(c3ccccc3)CC2)cc1=O)Nc1ccccc1	26	46*	-6	9	-31	11%	18%
Cc1[nH]c2ccccc2c1/C=N/Nc1ccc([N+](=O)[O-])cc1	20	22	-2	-12	-17	nt	nt
CC(=O)c1cccc(NC(=O)c2noc3c2CCCC3)c1	nt	0	-5	nt	nt	nt	nt
O=C(C1COc2ccccc2O1)N1CCCC1 (configuration not stated)	-6	1	-3	-3	-8	nt	nt
CCOC(=O)c1nncc(-c2ccccc2)n1	2	0	16	-2	-5	-3%	-3%
COC(=O)CN(C)C(=O)CC1C(=O)NCCN1CC(C)(C)C (configuration not stated)	-3	40*	-12	-2	-3	-5%	-1%
Cc1ccc(S(=O)(=O)N2CCOCC2)cc1NC(=O)CNCC1CCCCC1	50*	53*	-16	?	-2	?	?
Cc1ccc(OC(=O)COc2ccccc2C)cc1	-15	-1	7	-1	2	nt	nt
NC(=O)c1ccc(NC(=O)CN2CCOCC2)cc1	-6	0	-5	0	-13	nt	nt
CC(=O)Nc1ccc(OCC(O)CN2CCN(c3ccc(F)cc3)CC2)cc1 (configuration not stated)	45*	69*	-29	10	-21	14%	12%
CCN1CCc2nc(N)sc2C1	35*	68*	-15	6	5	22%	16%
C=CCn1c(SCC(=O)NCC(c2ccccc2)N(C)C)nnc1C1CCCCC1 (configuration not stated)	17	0	14	-2	-11	-10%	-2%
CCc1ccccc1N(C)C(=O)Cn1cnc2sc(C)c(S(=O)(=O)N3CCN(c4ncccn4)CC3)c2c1=O	nt	nt	-2	nt	nt	nt	nt
CCOc1ccc(NC(=O)CCSc2nc(-c3ccc4c(c3)OCO4)cc(C(F)(F)F)n2)cc1	nt	0	5	nt	nt	nt	nt
Cc1ccc(C(=O)NCN2CCN(c3ccccc3)CC2)cc1	-16	2	-36	1	-29	nt	nt
COc1ccc(C(OCC(O)CNCCc2ccc(S(N)(=O)=O)cc2)c2ccc(OC)cc2)cc1 (configuration not stated)	13	2	8	-3	-11	nt	nt
COc1cccc(OCC(O)CN2CCN(c3ccc(Cl)cc3)CC2)c1 (configuration not stated)	-42	7	-17	-4	-26	nt	nt
CN1CCc2c(sc(NC(=O)c3ccc([N+](=O)[O-])o3)c2C(N)=O)C1	29	75*	-19	1	-12	-20%	2%
COc1ccc(CC2(CO)CCN(Cc3ccncc3)CC2)cc1	7	2	-6	-5	3	nt	nt
COc1ccc(-c2nc(CN3CCN(C(=O)c4ccco4)CC3)c(C)o2)cc1OC	12	0	3	1	3	nt	nt
Cc1nc(-c2nc(-c3c(C(=O)NNC(=O)Nc4cccc(Cl)c4)noc3C)cs2)cs1	49*	40*	-18	4	1	-5%	9%
C1=CC2CC1CC2CN1CCN(c2ccccc2)CC1 (configuration not stated)	77*	76*	-28	?	?	7%	?
Cc1cccc(N2C(=O)CSC23C(=O)N(C)c2ccccc23)c1 (configuration not stated)	nt	0	nt	nt	nt	nt	nt
O=c1/c(=C\c2cc([N+](=O)[O-])cc([N+](=O)[O-])c2O)sc2nc3ccccc3n12	31*	0	-9	4	20	-2%	1%
Cn1nc(C(F)(F)F)c(-c2ccc(F)cc2)c1NC(=O)c1ccco1	-6	0	-3	1	-3	1%	2%
